Each structure is given as a SMILES string. Among all 580,000 compounds or so, about 6,100 (1.1%) were called active. Not shown: some 15% with an inconclusive outcome. This is one part of a sample in which actives are shown more often than they occur. Unmarked numbers belong to inactive results. Calls follow the shape of the dose curve; as a rule, active = well fitted inhibition curve with a large enough effect; inconclusive = small, poorly fitted or top-dose-only effect, or another doubt; inactive = no such curve, though single readings can be large or run the other way.
% is scaled to controls: 0 for no effect and ±100 for the full control effect; potency is read from the fitted curve at half-maximal effect.

Chain of Polyunsaturated fatty acid lipoxygenase ALOX12 (Homo sapiens) (P18054 whole entry, looked up): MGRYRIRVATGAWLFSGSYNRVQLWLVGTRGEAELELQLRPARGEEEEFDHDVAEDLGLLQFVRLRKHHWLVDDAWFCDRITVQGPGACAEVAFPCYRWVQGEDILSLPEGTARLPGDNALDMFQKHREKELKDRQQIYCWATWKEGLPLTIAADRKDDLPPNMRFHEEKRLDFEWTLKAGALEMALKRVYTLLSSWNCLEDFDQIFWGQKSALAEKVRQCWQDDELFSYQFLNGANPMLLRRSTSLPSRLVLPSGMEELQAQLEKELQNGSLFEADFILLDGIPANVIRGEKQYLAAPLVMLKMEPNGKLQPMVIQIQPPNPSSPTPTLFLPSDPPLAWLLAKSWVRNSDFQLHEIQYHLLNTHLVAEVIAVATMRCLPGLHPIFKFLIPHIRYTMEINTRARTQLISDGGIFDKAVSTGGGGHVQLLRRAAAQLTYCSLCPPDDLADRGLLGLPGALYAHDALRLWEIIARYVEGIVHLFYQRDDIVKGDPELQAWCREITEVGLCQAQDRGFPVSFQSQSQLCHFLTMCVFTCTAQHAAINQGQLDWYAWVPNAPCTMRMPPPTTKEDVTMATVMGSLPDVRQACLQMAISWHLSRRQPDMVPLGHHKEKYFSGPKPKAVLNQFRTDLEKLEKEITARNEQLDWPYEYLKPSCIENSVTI

This assay concerns the target Polyunsaturated fatty acid lipoxygenase ALOX12 (Homo sapiens) (UniProt P18054). The assay can be described thus: Primary qHTS assay for inhibitors of human arachidonate 12S-lipoxygenase (ALOX12): Round 2. Particulars: purified 12hLO, xylenol orange hydroperoxide absorbance; series mostly up to 108 µM; activity change, negative = inhibition: at the top concentration. The procedure, abridged:
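Purified human 12hLO (150 nM final) in 25 mM Hepes, 0.01% Triton X-100, pH 7.0 was preincubated 15 min at room temperature with compound. Then 40 uM arachidonic acid was added, 30 min. Hydroperoxide was read by Fe-XO absorbance ratio 573/405 nm.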
Background: Quantitative high-throughput screening tests each substance at several concentrations.
Turning to `COC(=O)C1=C(C)NC(=O)C1(NC(=O)c1ccccc1F)C(F)(F)F` (centres undefined), the “activity change, negative = inhibition” value was 4.24%.

With `COc1ccccc1NC(=O)c1cc2c(OC)c(OC)c(OC)cc2[nH]1`, the “activity change, negative = inhibition” value was 17.8%.

As for `CCn1nc(C)c(CNC(=O)Nc2cc(Cl)ccc2OC)c1C`, the “activity change, negative = inhibition” value was 23.7%.

As for `COc1cc(/C=C/C2=CC(C)(C)NC(=S)N2)cc(OC)c1OC`, the Potency was 44.7 µM (active).

Take `Cc1nc(N2CCN(CC(=O)N3CCCC3)CC2)c(C#N)c2c1COC(C)(C)C2`: the “activity change, negative = inhibition” value was 0.987%.

As to `CCC(=C/c1sc2ccc3ccccc3c2[n+]1C)/C=C1\Sc2ccc3ccccc3c2N1C`, the Potency is 39.8 µM (active).

Turning to `Cc1cccnc1NC(=O)c1ccc2nc(C)c(C)nc2c1`, the “activity change, negative = inhibition” value was 14.6%.

Regarding `Cc1nn2c(c1-c1ccccc1-c1ccccc1)N(C(=O)CN1CCOCC1)CCC2`, the “activity change, negative = inhibition” value was -29.2% [at 176 µM].

In the case of `Cc1ccc(C2CC(=O)C3=C(C2)OC(N)=C(C#N)C32C(=O)Nc3ccccc32)cc1` (centres undefined), the “activity change, negative = inhibition” value is 6.42%.

As to `Cc1ccc(NC2(C#N)C(=O)Nc3ccccc32)cc1` (centres undefined), the “activity change, negative = inhibition” value is 0%.

With `C=CCN(C)C(=O)C[C@@H]1c2nc(NC(=O)c3ccc(C(C)(C)C)cc3)sc2C[C@@H]2[C@](C)(CO)[C@H](O)CC[C@]21C`, the “activity change, negative = inhibition” value was -2.6%.

Turning to `O=C(CCC1CCCCC1)NC(N1CCCCC1)(C(F)(F)F)C(F)(F)F`, the “activity change, negative = inhibition” value is 0%.

For the compound `COc1ccc(CCNc2ncnc3c2nnn3Cc2ccccc2)cc1`, the “activity change, negative = inhibition” value is 2.33%.

As to `Cn1c(=O)c2c(nc(NCc3ccccc3)n2Cc2cccc(F)c2)n(C)c1=O`, the “activity change, negative = inhibition” value is 9.35%.

As for `CCS(=O)(=O)n1nc(-c2ccccc2)nc1SCc1ccccc1`, the Potency was 28.2 µM (active).

Consider `COc1ccc(NC2CC(=O)N(C)C2=O)cc1` (centres undefined), for which the “activity change, negative = inhibition” value was -37.5%.

Consider `CCN(CC)S(=O)(=O)c1ccc2c(c1)c(=O)n(CC(=O)N1CCCCCC1)c(=O)n2C`, for which the “activity change, negative = inhibition” value is 3.26%.

Take `CCCc1cc(=O)oc2c(C)c(OCC(=O)c3ccc(-c4ccccc4)cc3)ccc12`: the “activity change, negative = inhibition” value was 8.56%.

Consider `COc1ccc(/C(O)=C2/C(=O)C(=O)N(CC3CCCO3)C2c2ccc(OC)c(OC)c2)cc1` (centres undefined), for which the Potency is 17.8 µM (active).

Regarding `COC(=O)C1=C(C)N(Cc2ccc(F)cc2)C(=S)NC1c1cccc(Cl)c1` (centres undefined), the Potency was 39.8 µM (active).

Turning to `CCOc1c(Br)cc(/C=C/C(=O)c2ccc(OC)c(OC)c2)cc1OC`, the “activity change, negative = inhibition” value is -4.63%.

Regarding `CC1=C(C)CC(C(=O)NCCN2CCOCC2)C(C(=O)O)C1` (centres undefined), the “activity change, negative = inhibition” value was 0.372%.

In the case of `CCN(CC)C(=O)C1=C(C)N(Cc2ccc(F)cc2)C(=O)C(CC(=O)NC2CCCC2)C1` (centres undefined), the “activity change, negative = inhibition” value was -0.0623%.

Take `CC(C)(C)NC(=O)C(=O)NN=C1CCCCCCC1`: the “activity change, negative = inhibition” value is 244%.

Consider `Cc1cc2ccccc2n1CC(=O)Nc1ccc(Oc2ccccc2)cc1`, for which the “activity change, negative = inhibition” value was -0.868%.

For the compound `CC(C)CNc1nc(-c2ccc3c(c2)CCCN3S(C)(=O)=O)cs1`, the Potency was 14.1 µM (active).

As for `Cc1cc(OC(C)C(=O)Nc2sc3c(c2C(N)=O)CCCC3)ccc1Cl` (centres undefined), the “activity change, negative = inhibition” value is -6.03%.

For `COc1ccc(C(C#N)=C2C=CC(=NO)c3ccccc32)cc1`, the Potency is 39.8 µM (active).

Take `COCCNC(=S)Nc1cc(S(=O)(=O)N2CCOCC2)ccc1N1CCCCC1`: the Potency is 31.6 µM (active).

For the compound `CCn1ccnc1CN(C)Cc1cccc(OCC(O)CN(C)C2CCCCC2)c1` (centres undefined), the “activity change, negative = inhibition” value was 82.8%.

Take `C=CCOc1ccc(NC(=O)c2ccncc2)cc1`: the “activity change, negative = inhibition” value was -6.7%.

As to `CCCn1nc(C(=O)Nc2nc(-c3ccc(NC(C)=O)cc3)cs2)c2ccccc2c1=O`, the “activity change, negative = inhibition” value is 9.87%.

As for `CCC(CC)C(=O)Nc1ccc(S(=O)(=O)Nc2nccs2)cc1`, the “activity change, negative = inhibition” value is -10.7%.

For the compound `O=C(CCC1NC(=O)c2ccccc2NC1=O)NC1CCCCCC1` (centres undefined), the “activity change, negative = inhibition” value is -0.849%.

In the case of `COCC(=O)N1CCC(c2nc(C3CCOCC3)n[nH]2)CC1`, the “activity change, negative = inhibition” value is 31.6%.

Take `CCCn1nc(C(=O)Nc2sc3c(c2C(N)=O)CCC3)c2ccccc2c1=O`: the “activity change, negative = inhibition” value is -4.24%.

`CC(C)c1cccc(NC(=O)Cc2n[nH]c(=O)c3ccccc23)c1`: the “activity change, negative = inhibition” value was 6.42%.

On to `CC(=O)c1sc(Nc2ccc(C)c(C)c2)nc1C`, for which the “activity change, negative = inhibition” value is -9.89%.

For `COc1ccc(NC(=O)[C@@H]2C[C@@H](c3cccc(C(F)(F)F)c3)N(Cc3cnn(C)c3)C2)cn1`, the “activity change, negative = inhibition” value is 0.79%.

With `CNC(=O)c1ccc(-c2nc(CN3CCN(S(=O)(=O)c4ccc(C)c(C)c4)CC3)c(C)o2)cc1`, the “activity change, negative = inhibition” value was 20.4%.

With `COc1cccc(C2C(C#N)=C(N)OC3=C2S(=O)(=O)N(C)c2ccccc23)c1OC` (centres undefined), the “activity change, negative = inhibition” value is -1.38%.

With `CCCCCCC(C)NC(=O)COC(=O)c1n[nH]c(=O)c2ccccc12` (centres undefined), the “activity change, negative = inhibition” value was -13.7%.

As to `O=C(Nc1ccc2c(c1)OCCO2)C(=O)c1c[nH]c2cc(F)ccc12`, the “activity change, negative = inhibition” value is -16.1%.

`CCOC(=O)c1cccc(NC(=O)C2=Cc3ccccc3OC=C2)c1`: the “activity change, negative = inhibition” value was -0.337%.

`c1ccc2c(c1)C(=NC1CCCCC1)NC2=NC1CCCCC1`: the Potency is 31.6 µM (active).

As for `CCN(CC)S(=O)(=O)c1ccc(N2CCOCC2)c(NC(=O)CC2CCCC2)c1`, the “activity change, negative = inhibition” value is 27.8%.

Take `COC(=O)CN1C(=O)C(O)=C(C(C)=O)C1c1ccc([N+](=O)[O-])cc1` (centres undefined): the “activity change, negative = inhibition” value is -12.7%.

Regarding `O=C1OC(C2CC2)c2cc3c(cc21)OCCO3` (centres undefined), the “activity change, negative = inhibition” value was 0.0886%.

Consider `O=C(c1cccc(Cl)c1)N1CCC2(CC1)NCc1ccccc1NC2=O`, for which the “activity change, negative = inhibition” value is 3.75% [at 6.33 µM].

In the case of `N#CCCN1CCC(c2ccccc2)C1` (centres undefined), the “activity change, negative = inhibition” value was -9.5%.

Take `O=C(Nc1ccc2c(c1)OCO2)c1cc(=O)c(OCc2ccccc2F)co1`: the “activity change, negative = inhibition” value is 17.9%.

With `CCOc1ccc2[nH]c(=S)sc2c1`, the Potency is 35.5 µM (active).

Take `Cc1ccc(N2NC(=O)/C(=C/C=C/c3ccco3)C2=O)cc1C`: the Potency is 39.8 µM (active).

In the case of `CCN(Cc1nc2ccccc2c(=O)[nH]1)C(=O)Cc1csc(-c2ccc(C)cc2C)n1`, the “activity change, negative = inhibition” value was 3.87%.
